Laboratory results taken from PubChem BioAssay (EPA / NIEHS).
Results filed as inconclusive are left out. Active and inactive are the calls of the source. The calls were made as follows: active = hit-call score of the fitted dose curve at least 0.9, where 1 is the maximum; inconclusive = response in the unintended direction; inactive = score below 0.9.

Test: Tanguay_ZF_120hpf_PFIN_legacy: (Legacy) Oregon State University Tanguay Lab 120 Hour Post-fertilization zebrafish Assay for Pectoral Fin Malformation (AID 2283648);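 also: each larva judged yes or no for fin defect by brightfield with dead larvae skipped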
Method: Tanguay_ZF_120hpf_legacy is a whole embryo, multiplexed endpoint assay using zebrafish larvae exposed for 120 hours post fertilization on a 96-well plate.Tanguay_ZF_120hpf_PFIN_legacy is one of one assay component(s) measured or calculated from the Tanguay_ZF_120hpf_legacy assay. It is designed to make measurements of zebrafish development as detected with brightfield microscopy of developing zebrafish embryos.Data from the assay component Tanguay_ZF_120hpf_PFIN_legacy was analyzed into 1 assay endpoints. This assay endpoint, Tanguay_ZF_120hpf_PFIN_legacy, was analyzed in the positive analysis fitting direction relative to DMSO as the negative control and baseline of activity. Using a type of morphology reporter, gain-of-signal activity can be used to understand changes in developmentals as they relate to the whole embryo. To generalize the intended target to other relatable targets, this assay endpoint is annotated to the zebrafish development intended target family, where the subfamily is pectoral fin morphogenesis.
Zebrafish husbandry: Tropical 5D wild-type adult zebrafish were housed in at an approximate density of 1000 per 100 gallon tank at the Sinnhuber Aquatic Research Laboratory, Oregon State University, Corvallis, OR. Each tank was kept at standard laboratory conditions of 28C on a 14-h light/10-h dark photoperiod in fish water consisting of reverse osmosis water supplemented with a commercially available salt (Instant Ocean). Spawning funnels were placed into the tanks the night prior, and embryos were collected and staged. To increase bioavailability, the chorion was enzymatically removed using pronase (63.6mg/ml, >/= 3.5U/mg, Sigma-Aldrich: P5147) at 4 hours post fertilization (hpf) using a custom automated dechorionator.Chemical exposures: Six hpf dechorionated embryos were placed 1 embryo per well in a 96-well plate prefilled with 90 ul of EM using automated embryo placement systems (AEPS). Ten microliters of each row of dilution plate 2 was added to 2 exposure plates. The final DMSO concentration used was 0.64% (vol/vol). Thirty-two embryos were also exposed to 5uM trimethyltin chloride (positive control). Plates were sealed to prevent evaporation and foil covered to reduce light exposure and kept in a 28C incubator. Embryos were statically exposed until 120 hpf. At 24 hpf, embryos were assessed for photomotor response using a custom photomotor response analysis tool (PRAT) and for developmental toxicity endpoints (MO24: mortality at 24 hpf, DP: developmental progression, SM: spontaneous movement, and NC: notochord distortion). At 120 hpf, locomotor activity was measured using Viewpoint Zebralab and assessed for 18 endpoints. Zebrafish acquisition and analysis program (ZAAP), a custom program designed to inventory, acquire, and manage zebrafish data, was used to collect developmental endpoints as either present or absent (i.e., binary responses were recorded). If mortality occurred for an embryo (at either 24 or 120 hpf), the non-mortality endpoints were not measured.

SMILES	outcome	AC50
CC(C)(O)C(=O)Nc1ccc([N+](=O)[O-])c(C(F)(F)F)c1	inactive	
Cc1ccc(O)c(C)c1	inactive	
CO/C=C(/C(=O)OC)c1ccccc1COc1cccc(C(F)(F)F)n1		5.66 µM (active)
NS(=O)(=O)C(F)(F)C(F)(F)C(F)(F)C(F)(F)C(F)(F)C(F)(F)C(F)(F)C(F)(F)F	inactive	
Clc1ccc(C(c2ccccc2Cl)C(Cl)(Cl)Cl)cc1 (stereo not given)	inactive	
O=NN(c1ccccc1)c1ccccc1	inactive	
ClC1=C(Cl)[C@]2(Cl)[C@@H]3[C@H]4C[C@H]([C@@H]5O[C@H]45)[C@@H]3[C@@]1(Cl)C2(Cl)Cl	inactive	
Cc1cccc([N+](=O)[O-])c1	inactive	
CCNc1nc(NC(C)C)nc(SC)n1	inactive	
O=C(N[C@H]1CN2CCC1CC2)c1cc2ccoc2cn1	inactive	
CCOP(=S)(OCC)SCSC(C)(C)C	inactive	
CCCN(CCC)N=O	inactive	
CCC(C)(c1ccc(O)cc1)c1ccc(O)cc1		44.7 µM (active)
C=CC(=O)NCNC(=O)C=C	inactive	
O=C(NC(=O)c1cc(F)c(F)cc1Cl)Nc1cc(F)ccc1N1CCC(C(=O)O)CC1	inactive	
Cc1cc(O)ccc1Cl	inactive	
Cc1ccccc1O	inactive	
Nc1ccc(-c2ccc(N)cc2)cc1	inactive	
Cc1cc(-c2ccc(N)c(C)c2)ccc1N	inactive	
COS(=O)(=O)OC	inactive	

SMILES	outcome	AC50
CCCCCCOC(=O)c1ccccc1C(=O)OCCCCCC	inactive	
CCOCCOC(C)=O	inactive	
CC1=C2C[C@H]3[C@@H](CC=C4C[C@@H](O)CC[C@@]43C)[C@@H]2CC[C@]12O[C@@H]1C[C@H](C)CN[C@H]1[C@H]2C		21.8 µM (active)
C=CC(N)=O	inactive	
O=S(=O)(O)C(F)(F)C(F)(F)C(F)(F)C(F)(F)C(F)(F)C(F)(F)F	inactive	
CCSC(=O)N(CC)C1CCCCC1	inactive	
C1CC2OC2CC1C1CO1 (stereo not given)	inactive	
CCC(C)c1cc([N+](=O)[O-])cc([N+](=O)[O-])c1O (stereo not given)	inactive	
CCCCCCCCOC(=O)c1ccccc1C(=O)OCCCCCCCC	inactive	
Cc1ccccc1[N+](=O)[O-]	inactive	
C[C@]12CCC(=O)C=C1CC[C@@H]1[C@@H]2CC[C@]2(C)C(=O)CC[C@@H]12		35.1 µM (active)
CC#Cc1cc(C)nc(Nc2ccccc2)n1	inactive	
O=C(O)C(F)(F)C(F)(F)C(F)(F)C(F)(F)C(F)(F)C(F)(F)C(F)(F)C(F)(F)F	inactive	
ClC1=C(Cl)[C@]2(Cl)[C@@H]3[C@@H](Cl)[C@H]4O[C@H]4[C@@H]3C1(Cl)C2(Cl)Cl	inactive	
CCCCCCCCCC[N+](C)(C)CCCCCCCCCC	inactive	
N#Cc1ccc(N(CC(N)=O)CC(F)(F)F)cc1C(F)(F)F	inactive	
Oc1ccc(Cl)cc1Cl	inactive	
Oc1c(Cl)c(Cl)c(Cl)c(Cl)c1Cl	inactive	
CCOC(=O)C(O)(c1ccc(Cl)cc1)c1ccc(Cl)cc1	inactive	
Oc1ccc(C(c2ccc(O)cc2)(C(F)(F)F)C(F)(F)F)cc1		53.3 µM (active)
